Source: PubChem BioAssay (NCI)
About 83,000 compounds went through this panel and 20% of them were active in at least one assay; those are over-represented in the sample as a whole.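 Method: cells in 96-well plates; compound added at one concentration; 48 h incubation; percent growth measured; values under 10 scored active.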 Calls of active or inactive are those of the source.

Each compound was assayed on SK-MEL-28 melanoma (assay: NCI-60 one-dose screen, 48 h (100 = growth as untreated, 0 = no growth, -100 = all killed)). Conditions: 10 µM.
Experimental: Growth inhibition of the SK-MEL-28 human tumor cell line is measured as a screen for anti-cancer activity. Cells are grown in 96 well plates and exposed to the test compound for 48 hours. Compounds are tested at a single concentration, which is 10^-5 M for most compounds. The reported endpoint is percent growth (GI% or GIPRCNT), where numbers from 0 - 100% represent growth inhibition, and numbers from -100% - 0 represent cell death. For example, a value of 40 represents 60% growth inhibition. A value of 0 means no net growth occurred over the course of the experiment. A value of -40 indicates 40% of cells at the beginning of the experiment died by the end of the experiment. A value of -100 means all cells are dead at the end of the experiment.
NCI-60 Human Tumor Cell Lines Screen was performed using the standard one-dose NCI protocol, which is described in more detail at https://dtp.cancer.gov/discovery_development/nci-60/default.htm.
Compounds with GIPRCNT values below 10 were considered active. Activity score was based on GIPRCNT using the following formula: […]
Score is 0 for GIPRCNT values of 100 or above, 50 for GIPRCNT values of 0, and 100 for GIPRCNT values of -100.
For `CC(C)(C)NC/C(=C\c1ccccc1)C(=O)c1ccccc1`, the growth was -29.2% (active). In the case of `c1ccc(CNc2ncnc3scc(-c4cccs4)c23)nc1`, the growth is reported as 96.7% (inactive). `COc1ccc(-c2ccc(-c3ccc(C(=N)N)cn3)o2)cc1` was tested, and the growth was 86.5% (inactive). For `CN(C)c1ccc(/C=C/C=N/NC(=O)c2cc(O)c(O)c(O)c2)cc1`, the growth was 108% (inactive). `COc1ccc2c(c1)N(CCO)C1=C(C(=O)OC1)C2c1cc(OC)c(OC)c(OC)c1` (stereo not given) was tested, and the growth was 65.6% (inactive). With `COc1cc(C2CC(c3ccc(Nc4ccnc5cc(Cl)ccc45)cc3)=NN2c2ccc(Cl)cc2)cc(OC)c1OC` (stereo not given) the growth was 67.4% (inactive). For `N#Cc1ncc(-c2ccc(C(F)(F)F)cc2)c(NCc2cc(C(F)(F)F)cc(C(F)(F)F)c2)n1`, the growth was 39.3% (inactive). `O=S(=O)(NCCNc1nccc(-c2c(-c3ccc(F)cc3)nc3sccn23)n1)c1ccc2ccccc2c1` was tested, and the growth was 93% (inactive). In the case of `CCN(CC)CCN1CC(=O)Nc2cc(Cl)ccc21`, the growth is reported as 115% (inactive). In the case of `CCCCCCCCCCCC[n+]1ccc(C(N)=O)cc1`, the growth is reported as 57.8% (inactive). For `COc1cccc(Cn2c(-c3nonc3N)nc3ccccc32)c1`, the growth was 43.7% (inactive). For `COC(=O)C(=C\c1ccc2c(c1)OCO2)/C(=C/c1ccc2c(c1)OCO2)C(=O)OC`, the growth was 103% (inactive). For `c1ccc([I+]c2ccccc2)cc1`, the growth was 87.4% (inactive). With `COc1ccc(OC)c(NC(=O)c2sc3nc4c(cc3c2N)C(=O)CCC4)c1` the growth was 83.7% (inactive). In the case of `O=C(c1ccc(Cl)cc1Cl)N1CCOCC1`, the growth is reported as 110% (inactive). With `O=C(Nc1cccc(-n2cc(-c3ccncc3)c(-c3cc(O)cc(Cl)c3)n2)c1)Nc1ccc(Cl)c(C(F)(F)F)c1` the growth was -13.5% (active). In the case of `ClCCOCCn1cnc2c(Cl)nc(Cl)nc21`, the growth is reported as 72.8% (inactive). For `FC(F)(F)c1ccc(-c2cnc(Cl)nc2N2CCC3(CC2)OCCO3)cc1`, the growth was 102% (inactive). In the case of `CC(=O)N1C/C(=C/c2ccc(Cl)cc2)C(=O)/C(=C/c2ccc(Cl)cc2)C1`, the growth is reported as -54.2% (active). In the case of `CNc1ccc(CSc2ccc(C)cc2)cc1`, the growth is reported as 93.8% (inactive). For `Cc1cccc2c1O/C(=C\c1ccc([N+](=O)[O-])o1)C2=O`, the growth was -56.6% (active). In the case of `CCCCCCCCCCCCCCCCN(C(C)c1ccccc1)S(=O)(=O)c1ccc(OC)c(N)c1` (stereo not given), the growth is reported as 109% (inactive). With `COc1ccc2nc3cc(Cl)ccc3c(NCCNCC(C)O)c2c1` (stereo not given) the growth was 54.7% (inactive). `C#Cc1ccc(-n2c(/C=C/c3ccc(O)c(OC)c3)nc3ncccc3c2=O)cc1` was tested, and the growth was 97.9% (inactive). For `CCCC(F)C(=O)O` (stereo not given), the growth was 111% (inactive). `CC(=O)c1nc2ccccc2n1CCN1CCN(C)CC1` was tested, and the growth was 48% (inactive). With `CCN1CCN(c2nc3ccccc3c3c(=O)c4ccccc4sc23)CC1` the growth was 31.1% (inactive). With `O=C1C(c2ccccc2)C2C=CC(C2)N1O` (stereo not given) the growth was 118% (inactive). In the case of `COc1ccc(NC2=NC(C)(CO)CS2)cc1` (stereo not given), the growth is reported as 106% (inactive). In the case of `CCCCCCCNc1nc(C=O)ncc1-c1ccc(C(F)(F)F)cc1`, the growth is reported as 104% (inactive). `Nc1ccc2cc(S(=O)(=O)O)cc(O)c2c1N=Nc1ccc(F)cc1` was tested, and the growth was 132% (inactive). With `O=C1CC[C@@H]2CCCC[C@@H]2C1` the growth was 112% (inactive). For `COc1ccc(Nc2cc(C)nc(NCCCNc3ccnc4cc(Cl)ccc34)n2)cc1`, the growth was -100% (active). In the case of `COc1ccc2c(c1)nc(N)c1c3cccnc3cn21`, the growth is reported as 62.6% (inactive). With `O=C(Nc1ccc(CN2CCc3nc4cc(O)c(O)cc4cc32)cc1)c1ccc(Cl)c(Cl)c1` the growth was 96.8% (inactive). With `CC(=O)[C@H]1CC[C@H]2[C@@H]3CCC4=CC(=O)C=C[C@]4(C)[C@H]3CC[C@]12C` the growth was 109% (inactive). For `Oc1[nH]c2cc(Cl)ccc2c1/C=c1/ccc2c(c1)N=C(c1cc(F)cc(F)c1)N=2`, the growth was 40.1% (inactive). In the case of `CN(C)c1ccc(Cc2ccc(N(C)C)cc2Cl)c(Cl)c1`, the growth is reported as 105% (inactive). In the case of `COc1ccc(/C=C2/CN(C(=O)c3ccc(C)cc3)C/C(=C\c3ccc(OC)cc3)C2=O)cc1`, the growth is reported as 116% (inactive). `CN(C)CCN1C(=O)c2cccc3c(-c4ccc5ncn(C6CCCCC6)c5c4)ccc(c23)C1=O` was tested, and the growth was 47.2% (inactive).
